Experimental findings from the supplement of paper PMC11417369 are described below.

± gives the standard deviation of the averaged measurements. Whole data set: some 25,000 sequences, median “ln(normalized median fluorescence intensity)” near 8.6, cut for the highest 2% near 10. Many of the other results were omitted from the sample, so the highest values are more common in it than they were.

For the test, the system named is PfAP2-EXP AP2 domain (GST-tagged). In words: gcPBM binding intensity (ln(normalized median fluorescence intensity)); higher = stronger DNA binding. In outline:
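For binding intensity, the highest Masliner-normalised natural-log median intensity across replicate spots of either probe orientation was taken. Protein bound to the array was stained with Alexa488 anti-GST antibody and scanned at 488 nm. The protein, GST-tagged P. falciparum DNA-binding domains from E. coli at about 25 μg on average, had been applied for 1 h to an Agilent 4 × 180k array of primer-extended double-stranded 36-bp intergenic genomic probes and negative controls.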
“AAATAAAATAAAATAAAATAAAATAAAATAAAATAA [XGTACX_negctrl_site142]”: the “gcPBM binding intensity (ln)” value worked out at 8.49 ± 0.28.

As for “ATATATATATATATAAAGTGAAGTATGAGGGAAATA [XGTACX_negctrl_site497]”, the “gcPBM binding intensity (ln)” value worked out at 10.1 ± 0.3.

For “AAAAAAAAAAAATATATATATATATATATATATATA [CACACA_negctrl_site1606]”, the “gcPBM binding intensity (ln)” value was determined as 10.3 ± 0.21.

For the sequence “GTTTTTTTTATATATTGTACAAATAATATATTATAT [XGTACX_site29]”, the “gcPBM binding intensity (ln)” value was 9.02 ± 0.37.

With “CATGATATATAAATATGTACATATATATATATATAT [XGTACX_site1760]”, the “gcPBM binding intensity (ln)” value is 10.2 ± 0.23.

Take “ACATATAATATATATATATATATATATATATATAAT [GTGCAC_negctrl_site648]”: the “gcPBM binding intensity (ln)” value came to 8.66 ± 0.18.

On to “GTGAAATGGAAAAAAAGTACAGATTACATAAGTATT [XGTACX_site6355]”, for which the “gcPBM binding intensity (ln)” value amounted to 8.64 ± 0.42.

As for “TAAAAATCCACAAGCACACAAATGTACATATATATA [CACACA_site2462]”, the “gcPBM binding intensity (ln)” value stood at 8.71 ± 0.24.

With “TATTATAAATAAATAGAAAAAAAAATGATAAATGGA [CACACA_negctrl_site865]”, the “gcPBM binding intensity (ln)” value worked out at 8.62 ± 0.42.

Turning to “ATATAAATAAAGAAATATATATATATATATATATAT [GTGCAC_negctrl_site668]”, the “gcPBM binding intensity (ln)” value was determined as 10.2 ± 0.88.

“ATTTATATTCCAATATGTACATATTTTCGTATAACC [XGTACX_site8507]”: the “gcPBM binding intensity (ln)” value came to 8.88 ± 0.35.

Take “CATATAAAAAGACACACACACACATATATATATATA [CACACA_site940]”: the “gcPBM binding intensity (ln)” value came to 10.3 ± 0.18.

In the case of “TTTTTTTTTTTGTTTTGTACATAAATTGCAACCAAT [XGTACX_site8949]”, the “gcPBM binding intensity (ln)” value is 8.73 ± 0.57.

In the case of “GTCATATATAATTGTTGTACATTTTTATAATTATGT [XGTACX_site8091]”, the “gcPBM binding intensity (ln)” value turned out to be 8.86 ± 0.36.

Regarding “AAAATAAAAAGAAAAAATAAAAAGAAAAAATAAAAA [CACACA_negctrl_site120]”, the “gcPBM binding intensity (ln)” value was 8.33 ± 0.44.

With “ATATTATGTCTACATAAACACACATATATATAAAAA [CACACA_site7976]”, the “gcPBM binding intensity (ln)” value came to 8.62 ± 0.48.

In the case of “TTATTCTTTAACTAAAATTATATATATATATTATAC [CACACA_negctrl_site1597]”, the “gcPBM binding intensity (ln)” value was 8.38 ± 0.34.

For the sequence “TCTTTTAAACAGTACACACACACATATATATATATA [CACACA_site924]”, the “gcPBM binding intensity (ln)” value was determined as 10.3 ± 0.22.

For the sequence “TTTATATTTATATAAATATAATATATATGAATTATA [XGTACX_negctrl_site466]”, the “gcPBM binding intensity (ln)” value was 8.19 ± 0.51.

With “CGCATACACGGACACACACACACATATATATATATA [CACACA_site4520]”, the “gcPBM binding intensity (ln)” value is 10.1 ± 0.34.

“TATATTATATTTTTATGTACATATATGTTTTTTTTT [XGTACX_site8239]”: the “gcPBM binding intensity (ln)” value was found to be 8.52 ± 0.092.

Turning to “TGAACTCACGAGCACACACACACATATATATATATA [CACACA_site8248]”, the “gcPBM binding intensity (ln)” value stood at 10.2 ± 0.34.

With “AAAAAAAAAAAAAAAACACACATATATATATATATA [CACACA_site2436]”, the “gcPBM binding intensity (ln)” value amounted to 10.4 ± 0.11.

Turning to “TAAATATGTATAAATTGTACAAAATATATGAATAGT [XGTACX_site5659]”, the “gcPBM binding intensity (ln)” value is 8.94 ± 0.29.

“ATATTTTTAGATTCAGAAAAAAGATTCAACTTACTC [CACACA_negctrl_site1357]”: the “gcPBM binding intensity (ln)” value came to 8.25 ± 0.45.

With “ATATCACATATATATATATATATATATATATATATA [XGTACX_negctrl_site463]”, the “gcPBM binding intensity (ln)” value amounted to 9.95 ± 0.61.

In the case of “TTCTCATCCTTACATACACACACATATATATATATA [CACACA_site7914]”, the “gcPBM binding intensity (ln)” value was found to be 10.3 ± 0.11.

On to “TACATATTTTATAGCACACAAATAATAATATGTAGT [CACACA_site688]”, for which the “gcPBM binding intensity (ln)” value worked out at 8.68 ± 0.31.

In the case of “AAATTTTAATTAGGAACACACATATATATATATATA [CACACA_site5673]”, the “gcPBM binding intensity (ln)” value was 10.2 ± 0.24.

On to “ATCTCTTATATATTCACACACATATATATAATTATA [CACACA_site1502]”, for which the “gcPBM binding intensity (ln)” value came to 8.85 ± 0.42.

For the sequence “TATATATATATGTATACACACATATGTATGTTATGT [CACACA_site4053]”, the “gcPBM binding intensity (ln)” value worked out at 9.65 ± 0.28.

Consider “ATATATATATATATATGTACATAATGCATATAATAT [XGTACX_site6142]”, for which the “gcPBM binding intensity (ln)” value was determined as 10.2 ± 0.56.

In the case of “TAAAAATATAGGTATACACACATATAAATATAAATA [CACACA_site7785]”, the “gcPBM binding intensity (ln)” value turned out to be 8.54 ± 0.4.

Take “CATACATACGGACACACACACATATATATATATATA [CACACA_site5598]”: the “gcPBM binding intensity (ln)” value came to 10.2 ± 0.41.

In the case of “TTATATAAATATAAGGTGCTGGGGTTTATTACATAT [GTGCAC_site9909]”, the “gcPBM binding intensity (ln)” value was determined as 9.03 ± 0.54.

As for “GTTATATGTTATATATATATATATATATATATATAT [TGCATGCA_negctrl_site428]”, the “gcPBM binding intensity (ln)” value was determined as 10.2 ± 0.65.

Take “TTACGATTATACAAAAGTACATGTATTACACAATAT [XGTACX_site5138]”: the “gcPBM binding intensity (ln)” value is 8.6 ± 0.33.

On to “TTTCATTAATCTAATAGTACAGAAAATTGAGAAAAA [XGTACX_site8395]”, for which the “gcPBM binding intensity (ln)” value came out at 8.72 ± 0.34.

In the case of “TATATTTTTTAAACCACACACAATATAGAGTATAAT [CACACA_site4510]”, the “gcPBM binding intensity (ln)” value was determined as 8.66 ± 0.47.

Regarding “AACATAAAAAAAATATGTACATATATAATATATATA [XGTACX_site3764]”, the “gcPBM binding intensity (ln)” value is 8.85 ± 0.23.

As to “ATATGTTTTTTTTTTTTTTTTTAATTTGTCATAAAT [CACACA_negctrl_site1208]”, the “gcPBM binding intensity (ln)” value is 8.35 ± 0.49.

Consider “TATCTGTAAATGGACACACACATATATATATATATA [CACACA_site5926]”, for which the “gcPBM binding intensity (ln)” value came out at 10.2 ± 0.2.

For “TGGATTTTGTATTAATGTACATATATATATATATAT [XGTACX_site4442]”, the “gcPBM binding intensity (ln)” value is 10.2 ± 0.51.

On to “AGAGGCCAGCTTTCTCTTCTAAACATGTACAAAAAT [GTGCAC_negctrl_site98]”, for which the “gcPBM binding intensity (ln)” value came to 8.63 ± 0.49.

“TATATATATAATATATGTACATATTAATTATGTATA [XGTACX_site5366]”: the “gcPBM binding intensity (ln)” value turned out to be 8.79 ± 0.13.
